Measured values reported in PubChem BioAssay (NCATS).
Results filed as inconclusive are left out. The source made the active and inactive calls. Unless noted, calls come from the whole dose curve; as a rule, active = well fitted curve in the direction sought with a large enough effect; inconclusive = small, poorly fitted or top-dose-only effect, or another doubt; inactive = no such curve, though single readings can be large; an effect the other way counts as inactive or inconclusive.

Key:
[1] = Cell Viability - HUV-EC-C (AID 542);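 note: cells exposed to compound for 40 hours; nearly all actives have a fitted effect of over 35% in size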; for activity change, negative = cytotoxicity: % is set by controls: 0 for no effect and ±100 for the full control effect
In short: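 Cells were seeded at 1000 per well and incubated 5 hr at 37 °C before compound addition. After 40 hr at 37 °C, CellTiter-Glo reagent was added for 20 min and luminescence read. AC50 values came from Hill-equation modelling.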

[2] = Cell Viability - Mesenchymal (AID 546); settings: mesenchymal cells viability, qHTS; activity change, negative = cytotoxicity: at 91.7 µM (top of the series);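 note: cells exposed to compound for 40 hours before reading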;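 for activity change, negative = cytotoxicity: 0% = DMSO only and -100% = 100 µM tamoxifen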
In short: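 CellTiter-Glo luminescence (intracellular ATP, 20 min room temperature) after 40 hr compound exposure at 37 °C of 1000 glomerulus-derived human kidney mesenchymal cells/well; AC50 values obtained by fitting qHTS concentration-response data to the Hill equation.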

[3] = MultiTox-Fluor Cytotoxicity Assay - LYMP1-001 - Live Cells (AID 947);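 for activity change, negative = cytotoxicity: 0% = DMSO only and full inhibition = tetraoctylammonium bromide control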
[4] = MultiTox-Fluor Cytotoxicity Assay - LYMP1-003 - Dead Cells (AID 961); note: nearly all actives have a fitted effect of over 70% in size
In short: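 Dead-cell protease release, detected as bis-AAF-R110 fluorescence at 485/520 nm, was measured in LYMP1-003 cells after 16 h compound treatment at 37 C. AC50 values came from Hill-modeled qHTS curves normalized to DMSO (0%) and 15 uM tetraoctylammonium bromide (100%).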

[5] = Cell Viability - LYMP1-003 - Assay at 40 hr (AID 964); note: nearly all actives have a fitted effect of over 60% in size
In short: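 Luminescent ATP signal (CellTiter-Glo) served as the viability read-out after 40 hr compound treatment of human lymphoblastoid LYMP1-003 cells at 37 C. Decreases in ATP were fitted with the Hill equation to give AC50.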

[6] = Cell Viability - LYMP2-004 (AID 966); note: nearly all actives have a fitted effect of over 65% in size;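 for activity change, negative = cytotoxicity: plate controls were DMSO only for no effect and tetraoctylammonium bromide control for full effect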
In short: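 qHTS cytotoxicity: human lymphoblastoid line, 24 hr compound treatment, 37 C, complete medium. Viability read as cellular ATP via luciferase luminescence; tetraoctylammonium bromide served as positive control.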

[7] = Cell Viability - LYMP2-011 (AID 969); note: nearly all actives have a fitted effect of over 60% in size
In short: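 In this qHTS cytotoxicity format, compounds are tested across concentrations on human lymphoblastoid cells in complete medium for 24 hours at 37 C. Viability is taken as cellular ATP measured by luciferase luminescence.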

[8] = Cell Viability - LYMP2-013 (AID 970); note: nearly all actives have a fitted effect of over 55% in size
In short: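 Cytotoxicity is scored as a concentration-dependent drop in intracellular ATP in human lymphoblastoid cells after 24 hr compound exposure at 37 C. ATP is quantified by luciferase luminescence, and AC50 values come from Hill-equation modeling.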

[9] = Cell Viability - LYMP2-015 (AID 971); note: nearly all actives have a fitted effect of over 55% in size
In short: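 Cells are seeded at 2500 per well and incubated 5 hr at 37 C. Compounds are added across a concentration series for 24 hr at 37 C. CellTiter-Glo is added, and luminescence is read after 30 min at room temperature.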

[10] = Cell Viability - LYMP2-017 (AID 972); note: nearly all actives have a fitted effect of over 55% in size; for activity change, negative = cytotoxicity: % is set by controls: 0 for no effect and ±100 for the full control effect
In short: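 Cytotoxicity is scored as a concentration-dependent drop in cellular ATP in a human lymphoblastoid line after 24 hr treatment at 37 C. Values are AC50s from Hill-equation modelling.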

[11] = Cell Viability - LYMP2-019 (AID 973); note: nearly all actives have a fitted effect of over 55% in size;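 for activity change, negative = cytotoxicity: 0% = DMSO alone and full effect = 92 µM tetraoctylammonium bromide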
In short: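 Cytotoxicity is scored as a concentration-dependent drop in cellular ATP after cells (2500/well) receive compound for 24 hr at 37 C. Tetraoctylammonium bromide serves as positive control.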

[12] = Cell Viability - LYMP2-023 (AID 975); note: nearly all actives have a fitted effect of over 55% in size;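 for activity change, negative = cytotoxicity: plate controls were DMSO only for no effect and 92 µM tetraoctylammonium bromide control for full effect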
In short: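 Steps: seed 2500 human lymphoblastoid cells per well, incubate 5 hr at 37 C, add compound for 24 hr at 37 C, add CellTiter-Glo, hold 30 min at room temperature, read luminescence. AC50 derived by Hill modelling.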

[13] = Cell Viability - LYMP2-025 (AID 976);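 for activity change, negative = cytotoxicity: plate controls were DMSO only for no effect and tetraoctylammonium bromide control for full effect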
In short: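 Acute cytotoxicity is scored as a concentration-dependent fall in intracellular ATP, measured by luciferase luminescence, in human lymphoblastoid LYMP2-025 cells exposed to compound for 24 hours at 37 C. AC50 values come from standard Hill fits.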

[14] = Cell Viability - LYMP2-006 (AID 978); note: nearly all actives have a fitted effect of over 60% in size; for activity change, negative = cytotoxicity: % is set by controls: 0 for no effect and ±100 for the full control effect
In short: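 Human lymphoblastoid cells, 2500 per well, were preincubated 5 hr at 37 C, then exposed to compounds for 24 hr at 37 C in complete medium. Viability was read as intracellular ATP by CellTiter-Glo luminescence; AC50 from Hill-equation fits of qHTS concentration-response data.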

[15] = Cell Viability - LYMP2-010 (AID 981); note: nearly all actives have a fitted effect of over 55% in size
In short: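 Steps: seed 2500 LYMP2-010 cells per well; incubate 5 hr at 37 C; add compound; incubate 24 hr at 37 C; add CellTiter-Glo, wait 30 min at room temperature; read luminescence. Concentration-response fitted to Hill equation for AC50.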

[16] = Cell Viability - LYMP2-014 (AID 983); note: nearly all actives have a fitted effect of over 50% in size;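 for activity change, negative = cytotoxicity: plate controls were DMSO only for no effect and 92 µM tetraoctylammonium bromide for full effect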
In short: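 Cells are plated at 2500/well and left 5 hr at 37 C. Compounds are added across a concentration range and incubated 24 hr at 37 C in complete medium. CellTiter-Glo is added, and luminescence is read after 30 min at room temperature.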

[17] = Cell Viability - LYMP1-002 - Assay at 40 hr (AID 994); note: nearly all actives have a fitted effect of over 60% in size
In short: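 Cells are plated at 2500 per well and rested 5 hr at 37 C. Compounds are added and incubated 40 hr at 37 C. CellTiter-Glo reagent is added for 30 min at room temperature before luminescence is read.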

[18] = target: Voltage-gated inwardly rectifying potassium channel KCNH2 (Homo sapiens) (UniProt Q12809); experiment: qHTS Assay for Small Molecule Inhibitors of the Human hERG Channel Activity (AID 588834);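 note: lower thallium flux fluorescence means stronger hERG block; nearly all actives have a fitted effect of over 50% in size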
In short: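 In hERG-transduced U2OS cells, dye-loaded for 1 hr at room temperature in dark, test compounds incubated 10 min at 37 °C before thallium stimulation. AC50 values derived by Hill modelling of concentration-response.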

[19] = qHTS assay for small molecule disruptors of the mitochondrial membrane potential - 5 hr assay (AID 651755; calls by dose curve; note: nearly all actives have a fitted effect of over 40% in size)
In short: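 Membrane-potential dye readout: red aggregate (540 ex/590 em) versus green monomer (490 ex/535 em) fluorescence after 30 min dye loading, following 5 hr compound exposure at 37C of overnight-plated HepG2 cells.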

[20] = target: Cytochrome P450 1A2 (Homo sapiens) (UniProt P05177); experiment: p450-cyp1a2 (AID 410; calls by dose curve)
In short: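 O-Demethylation of luciferin 6' methyl ether by human CYP1A2 is monitored as luciferase luminescence. Substrate sits at Km (100uM); enzyme is 20nM. Values are scaled to 57 uM furafylline as maximal inhibition.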
Potency is the fitted concentration of half-maximal effect.

Cytochrome P450 1A2 (Homo sapiens), sequence (P05177 whole entry, looked up): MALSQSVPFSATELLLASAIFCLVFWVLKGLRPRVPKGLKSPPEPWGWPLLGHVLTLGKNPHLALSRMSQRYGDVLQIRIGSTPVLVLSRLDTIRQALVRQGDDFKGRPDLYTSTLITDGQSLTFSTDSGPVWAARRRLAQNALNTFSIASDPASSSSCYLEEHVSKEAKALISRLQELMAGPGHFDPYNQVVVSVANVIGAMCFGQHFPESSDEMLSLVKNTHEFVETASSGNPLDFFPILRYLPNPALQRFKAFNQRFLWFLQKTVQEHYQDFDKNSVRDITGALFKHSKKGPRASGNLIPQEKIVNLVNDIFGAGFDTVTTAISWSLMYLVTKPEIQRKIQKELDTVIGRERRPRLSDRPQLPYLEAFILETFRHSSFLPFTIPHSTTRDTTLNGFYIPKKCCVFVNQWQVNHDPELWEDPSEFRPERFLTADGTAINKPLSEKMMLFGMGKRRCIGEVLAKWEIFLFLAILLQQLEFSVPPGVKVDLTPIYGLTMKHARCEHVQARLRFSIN
Voltage-gated inwardly rectifying potassium channel KCNH2 (Homo sapiens), sequence (Q12809 whole entry, looked up): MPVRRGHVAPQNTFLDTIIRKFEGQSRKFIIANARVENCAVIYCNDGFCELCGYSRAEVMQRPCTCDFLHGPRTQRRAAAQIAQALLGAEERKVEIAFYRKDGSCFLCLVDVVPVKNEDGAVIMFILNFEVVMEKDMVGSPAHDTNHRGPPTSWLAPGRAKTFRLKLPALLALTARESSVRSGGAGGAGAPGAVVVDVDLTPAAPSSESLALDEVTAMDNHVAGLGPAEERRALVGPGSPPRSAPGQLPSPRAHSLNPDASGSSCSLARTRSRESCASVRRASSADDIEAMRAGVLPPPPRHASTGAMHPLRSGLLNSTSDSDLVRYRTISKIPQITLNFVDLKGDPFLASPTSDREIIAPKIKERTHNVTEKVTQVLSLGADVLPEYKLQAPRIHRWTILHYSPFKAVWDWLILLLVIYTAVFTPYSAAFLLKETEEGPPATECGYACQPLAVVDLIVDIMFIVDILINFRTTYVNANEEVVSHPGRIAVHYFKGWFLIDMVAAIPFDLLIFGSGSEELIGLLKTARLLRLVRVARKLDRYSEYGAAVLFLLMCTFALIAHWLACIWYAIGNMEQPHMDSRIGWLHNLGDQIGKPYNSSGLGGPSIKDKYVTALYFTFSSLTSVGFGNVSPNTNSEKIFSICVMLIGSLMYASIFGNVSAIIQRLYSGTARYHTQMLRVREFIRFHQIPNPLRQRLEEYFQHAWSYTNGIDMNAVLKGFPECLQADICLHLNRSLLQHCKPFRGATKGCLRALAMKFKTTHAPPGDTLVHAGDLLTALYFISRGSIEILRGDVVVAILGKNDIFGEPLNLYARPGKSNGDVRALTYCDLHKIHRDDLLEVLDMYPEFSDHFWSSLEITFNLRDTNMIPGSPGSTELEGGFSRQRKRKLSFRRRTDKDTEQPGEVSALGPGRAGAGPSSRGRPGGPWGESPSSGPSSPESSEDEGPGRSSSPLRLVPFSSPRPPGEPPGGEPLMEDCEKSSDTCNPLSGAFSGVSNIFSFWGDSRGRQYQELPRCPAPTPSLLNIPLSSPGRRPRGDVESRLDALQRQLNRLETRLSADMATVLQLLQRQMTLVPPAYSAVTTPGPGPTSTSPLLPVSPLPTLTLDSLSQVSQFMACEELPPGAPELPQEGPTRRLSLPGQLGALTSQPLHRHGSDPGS

Cc1cccc(O)c1C
inactive: Potency [1] | Potency [2] | Potency [3] | Potency [4] | Potency [5] | Potency [6] | Potency [7] | Potency [8] | Potency [9] | Potency [10] | Potency [11] | Potency [12] | Potency [13] | Potency [14] | Potency [15] | Potency [16] | Potency [17] | Potency [18] | Potency [19]

O=C(OCC(COC(=O)c1ccccc1)(COC(=O)c1ccccc1)COC(=O)c1ccccc1)c1ccccc1
inactive: Potency [1] | Potency [2] | Potency [3] | Potency [4] | Potency [5] | Potency [6] | Potency [7] | Potency [8] | Potency [9] | Potency [10] | Potency [11] | Potency [12] | Potency [13] | Potency [14] | Potency [15] | Potency [16] | Potency [17] | Potency [18]

C=CC(=O)OCC(CO)(COC(=O)C=C)COC(=O)C=C
active: Potency [1] 50.1 µM | activity change, negative = cytotoxicity [2] -91.9%
inactive: Potency [18]

CCCC[C@@H]1C[C@H]1C(NC(=O)c1ccco1)c1ccccc1 (stereo partly drawn)
active: Potency [20] 2 µM

CCC/C=C(\CCC)C(NS(=O)(=O)c1ccccc1)c1ccc(C(F)(F)F)cc1 (stereo not drawn)
active: Potency [20] 12.6 µM

CC(C)c1cccc2c([Si](C)(C)C)c3c(nc12)-c1cccc(=O)n1C3
active: Potency [20] 15.8 µM

CCCC/C=C/C(NC(=O)Oc1cccc(C(F)(F)F)c1)c1ccccc1 (stereo not drawn)
active: Potency [20] 2.51 µM

COC(=O)[C@H]1C[C@@H]1[C@H](NC(=O)OCc1ccccc1)c1ccccc1
active: Potency [20] 0.126 µM

CCCC[C@@H]1C[C@H]1C(NC(=O)c1cccs1)c1ccccc1C(F)(F)F (stereo partly drawn)
active: Potency [20] 6.31 µM

CC[C@H]1C(=O)OC[C@@H]1Cc1cncn1C
inactive: Potency [20]

CCCC/C=C/C(NC(=O)c1ccccc1)c1ccccc1 (stereo not drawn)
active: Potency [20] 3.98 µM

CCC/C=C(\CCC)C(NS(=O)(=O)c1cccs1)c1ccc(C(=O)OC)cc1 (stereo not drawn)
active: Potency [20] 12.6 µM

CCC/C=C(\CCC)C(NC(=O)OCC(C)C)c1ccc(C(=O)OC)cc1 (stereo not drawn)
active: Potency [20] 15.8 µM

COC(=O)c1ccc(C(NC(=O)c2ccccc2)[C@]2(C)C[C@H]2C2CCCCC2)cc1 (stereo partly drawn)
inactive: Potency [20]

CN1[C@H]2CC(OC(=O)[C@H](CO)c3ccccc3)C[C@H]1[C@H]1O[C@H]12 (stereo partly drawn)
inactive: Potency [1] | Potency [2] | Potency [4] | Potency [5] | Potency [6] | Potency [7] | Potency [8] | Potency [9] | Potency [10] | Potency [11] | Potency [12] | Potency [13] | Potency [14] | Potency [15] | Potency [16] | Potency [17] | Potency [19]

CCCCCCCC[N+](CCCCCCCC)(CCCCCCCC)CCCCCCCC
active: Potency [1] 12.6 µM | Potency [2] 10 µM | Potency [3] 10 µM | Potency [4] 10 µM | Potency [5] 3.16 µM | Potency [6] 7.94 µM | Potency [7] 6.31 µM | Potency [8] 7.94 µM | Potency [9] 7.94 µM | Potency [10] 7.94 µM | Potency [11] 7.94 µM | Potency [12] 7.94 µM | Potency [13] 12.6 µM | Potency [14] 5.01 µM | Potency [15] 3.16 µM | Potency [16] 6.31 µM | Potency [17] 3.98 µM | Potency [18] 0.355 µM | Potency [19] 2.66 µM

CCC/C=C(\CCC)C(NS(=O)(=O)c1ccc(Cl)cc1)c1ccc(C(=O)OC)cc1 (stereo not drawn)
active: Potency [20] 3.16 µM

CCCC[C@@H]1C[C@H]1C(NC(=O)c1ccco1)c1ccc(Cl)cc1 (stereo partly drawn)
active: Potency [20] 0.794 µM

CCc1cccc2c(-c3ccccc3)c3c(nc12)OCC3
active: Potency [20] 0.316 µM

CCc1c2c(nc3c(C(C)C)cccc13)-c1cccc(=O)n1C2
active: Potency [20] 0.398 µM

O=C(/C=C/c1ccc(O)c(O)c1)OC1C[C@](O)(C(=O)O)C[C@@H](O)[C@H]1O (stereo partly drawn)
inactive: Potency [1] | Potency [2] | Potency [3] | Potency [4] | Potency [5] | Potency [6] | Potency [7] | Potency [8] | Potency [9] | Potency [10] | Potency [11] | Potency [12] | Potency [13] | Potency [14] | Potency [15] | Potency [16] | Potency [17] | Potency [18] | Potency [19]

CCCC[C@@H]1C[C@H]1C(NC(=O)c1cccs1)c1ccc(Cl)cc1 (stereo partly drawn)
active: Potency [20] 1 µM

COC(=O)[C@@]1(Cc2ccccc2)[C@H]2c3cc(C(=O)N4CCCC4)n(Cc4ccccn4)c3C[C@H]2CN1C(=O)c1ccccc1
inactive: Potency [20]

COC(=O)[C@H](C)[C@H]1C[C@]1(C)[C@H](NC(=O)OCc1ccccc1)c1ccccc1
active: Potency [20] 15.8 µM
